# Compounds with a hit are over-represented: about 7.9% of the library has one in this group of screens.
# FMDV inh = blocks foot and mouth disease virus | FMDV antiviral cell-based qHTS | Potency, µM (titrated, usually from 57.9 µM), inactives show top-dose activity change, negative = inhibition, actives largely listed as inhibitors | actives 1.2% (n = 410,000) | AID 1159524; calls by dose curve; tested in HEK293T cells; further: read-out not given here; potency means the concentration at half of the fitted maximal effect; nearly all actives have a fitted effect of over 45% in size
# HCV inhibitor = blocks hepatitis C virus; Huh7.5.1 HCVcc-Cre infection, luciferase reporter, 44 h; Potency, µM (doses to about 41.8 µM), for the others: top-dose activity change, negative = inhibition, most hits filed as inhibitors; actives 3.4% (n = 340,000); AID 651820; active means well fitted inhibition curve with a large enough effect; inconclusive means small, poorly fitted or top-dose-only effect, or another doubt; inactive means no such curve, though single readings can be large or run the other way; further: potency means the concentration at half of the fitted maximal effect
#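 A cell-based infection assay in which seeded cells (1,000 per well) receive test compound after 4 h, are inoculated with HCVcc-Cre at approximately 0.5 moi, and are incubated 44 h before luminescence detection.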
# Lassa entry inh = inhibitors of Lassa virus binding or cell entry. actives 1.2% (n = 300,000). Potency, µM (doses to about 37.9 µM), for inactives: top-dose activity change, negative = inhibition, actives largely listed as inhibitors. Lassa virus pseudotype entry inhibition, cell reporter; calls by dose curve; tested in HEK293 cells; further: potency means the concentration at half of the fitted maximal effect; nearly all actives have a fitted effect of over 50% in size
# HCMV inh = inhibitors of human cytomegalovirus; actives 4.5% (n = 410,000); AID 1259415; activity change, negative = inhibition, % at 57.5 µM; HFF cells, HCMV-luciferase reporter, 72 h; active compounds read low; in the data active means activity change below about -60%; inconclusive means no clear call, values can overlap the other calls; inactive means above about -39%
#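 Steps: HFFs plated, 16 h 37C; compounds added; HCMV-luciferase added to MOI 1 PFU/cell; 72 h 37C; OneGlo reagent, 5 min room temperature; luminescence read, normalized to controls.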
# Marburg entry inh = inhibitors of Marburg virus binding or cell entry; Marburg virus pseudotyped entry inhibition, cell reporter; Potency, µM (highest dose often 37.8 µM), without a hit: top-dose activity change, negative = inhibition, actives largely listed as inhibitors; actives 1.8% (n = 300,000); calls by dose curve; tested in HEK293 cells; further: potency means the concentration at half of the fitted maximal effect
# * hit, by the source's call; ? = inconclusive; . = not tested or not shown; [ ] = another dose, or the depositor's remark. On the % scale 0 is the no-effect control and ±100 the full control effect.
SMILES,FMDV inh,HCV inhibitor,Lassa entry inh,HCMV inh,Marburg entry inh
Cc1nc(S[C@@H]2C=CS(=O)(=O)C2)n[nH]1,.,.,.,.,0%
Cc1ccc(Nc2nc(NCC3CC3)nc3ccsc23)c(C)c1,?,.,.,-82*,.
CCOC(=O)c1cc(CC)sc1NC(=O)COC(=O)C1CCC1,-1%,?,.,-6,.
O=C1CCN(S(=O)(=O)c2ccccc2)CCN1CCOCc1ccc(C(F)(F)F)cc1,?,10µM*,.,-34,.
Cc1ccc(CNC(=O)CCCc2nnc3n(CC(C)C)c(=O)c4sccc4n23)cc1,-16%,.,23%[46.1 µM],-17,.
CC(C)(C)NC(=O)c1cccc(NC(=O)c2ccc3c(c2)C(=O)N(C(C)(C)C)C3=O)c1,25µM*,?,?,20,?
CC1Sc2ccc(S(=O)(=O)N3CCC(C(=O)Nc4cccc(Cl)c4)CC3)cc2NC1=O (stereo not given),20µM*,3.2µM*,?,-100*,?
CC(=O)Nc1ccc(NC(=O)c2nc(S(=O)(=O)Cc3cccc(C)c3)ncc2Cl)cc1,20µM*,?,?,-101*,-13%[46.1 µM]
COc1cc(C(=O)N2CCN(c3ncnc4sc(C)c(C)c34)CC2)cc(OC)c1OC,11µM*,5.6µM*,?,-79*,?

# From PubChem BioAssay
